From PubChem BioAssay (Tox21)
Where “and” joins values, the source holds several entries; their conditions need not be identical. Equal entries are not always repeated. Inconclusive results are not listed. Calls of active or inactive are those of the source. Unless noted, calls come from the whole dose curve.

Columns and labels:
[1] = Nuclear factor erythroid 2-related factor 2/antioxidant responsive element (Nrf2/ARE) small molecule agonists: luciferase reporter gene qHTS assay in human keratinocytes (AID 1919969); note: nearly all actives have a fitted effect of over 35% in size; note: potency is the fitted concentration of half-maximal effect
[2] = biological target: Gonadotropin-releasing hormone receptor (Homo sapiens) (UniProt P30968); test: Human gonadotropin-releasing hormone receptor (GnRHR) small molecule agonists, calcium flux assay in GnRHR-HEK293 cells (AID 1920063); note: nearly all actives have a fitted effect of over 35% in size
Sequence of Gonadotropin-releasing hormone receptor (Homo sapiens) (P30968 whole entry, looked up): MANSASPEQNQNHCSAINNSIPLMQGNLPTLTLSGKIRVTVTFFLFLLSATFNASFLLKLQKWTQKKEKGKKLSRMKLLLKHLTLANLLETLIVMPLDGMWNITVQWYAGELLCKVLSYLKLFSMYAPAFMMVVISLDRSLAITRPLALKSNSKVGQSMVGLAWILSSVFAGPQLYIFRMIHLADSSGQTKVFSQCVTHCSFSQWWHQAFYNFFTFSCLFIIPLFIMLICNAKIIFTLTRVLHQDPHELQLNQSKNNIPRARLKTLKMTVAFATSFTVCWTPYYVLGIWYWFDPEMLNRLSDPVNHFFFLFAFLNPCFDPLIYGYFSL
Outline: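 Tox21-format agonist screen using human GnRHR-expressing HEK293 cells and a fluorescent calcium dye; kinetic 3-min fluorescence reading after compound addition, 15-point concentration series run in triplicate.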

[3] = biological target: KiSS-1 receptor (Homo sapiens) (UniProt Q969F8); test: Human kisspeptin (KISS1R) small molecule agonists, calcium flux assay in KISS1R-HEK293 cells (AID 1920064; active = well fitted activation curve with a large enough effect in the repeat runs)
Sequence of KiSS-1 receptor (Homo sapiens) (Q969F8 whole entry, looked up): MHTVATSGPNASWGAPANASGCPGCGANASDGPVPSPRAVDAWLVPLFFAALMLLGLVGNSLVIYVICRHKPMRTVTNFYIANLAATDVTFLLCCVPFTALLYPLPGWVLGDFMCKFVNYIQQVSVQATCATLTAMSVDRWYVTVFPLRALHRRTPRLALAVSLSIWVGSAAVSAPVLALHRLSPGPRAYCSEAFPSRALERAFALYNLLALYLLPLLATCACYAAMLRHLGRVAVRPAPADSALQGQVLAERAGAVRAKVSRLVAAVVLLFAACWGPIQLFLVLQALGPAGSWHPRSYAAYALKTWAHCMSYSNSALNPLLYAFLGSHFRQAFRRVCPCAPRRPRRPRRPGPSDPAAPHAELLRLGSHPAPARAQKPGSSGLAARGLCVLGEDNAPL
Outline: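 Intracellular calcium mobilization in KISS1R-HEK293 cells was recorded by fluorescence (Ex/Em 480/540) for 3 min following compound addition to cells pre-loaded 1 h with calcium dye.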

[4] = G protein-coupled receptor (GPCR) small molecule agonists, calcium flux assay: HEK293 wild type cell line counter screen (AID 1920065)
Outline: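 In this agonist-mode screen, ATP is the positive control and DMSO the vehicle. Cells grow 18 h before a 1 h dye incubation at 37 C; signal is taken at Ex/Em 480/540 over 3 min.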

[5] = p53 small molecule agonists, cell-based qHTS assay with human liver microsomes (AID 1963577);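 note: p53 response element beta-lactamase reporter cells with liver microsomes plus NADPH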
Outline: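 p53RE-bla cells; 5 h settle, 37 C/5% CO2; cpd + HLM 0.5 mg/mL + NADPH 0.5 mg/mL (final); 16 h 37 C; LiveBLAzer 2 h RT dark; fluorescence readout.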

[6] = p53 small molecule agonists, cell-based qHTS assay with rat liver microsomes (AID 1963578)
Outline: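 Rat liver microsome activation: microsomes 0.5 mg/mL, NADPH 0.5 mg/mL final; p53RE-bla cells, 16 h 37 C; LiveBLAzer readout, 2 h RT dark.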

[7] = p53 small molecule agonists, cell-based qHTS assay with rat liver microsomes: qHTS cell viability counter screen (AID 1963580); note: nearly all actives have a fitted effect of over 45% in size
Outline: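 p53RE-bla HCT-116 cells were exposed 16 h at 37 C to compounds with rat liver microsomes (0.5 mg/mL) and NADPH (0.5 mg/mL). Viability was measured in the same wells as ATP content by CellTiter-Glo luminescence.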

[8] = p53 small molecule agonists, cell-based qHTS assay (AID 1963582; active = well fitted activation curve with a large enough effect in the signal ratio in the repeat runs, not every such curve was filed as active; the % refers to the signal ratio)
Outline: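 Agonist activity was scored from beta-lactamase FRET fluorescence in p53RE-bla cells treated 16 h at 37 C with compounds in DMSO, substrate incubation being 2 h at room temperature.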

[9] = biological target: Muscarinic acetylcholine receptor M1 (Homo sapiens) (UniProt P11229); test: Cholinergic receptor muscarinic 1 (CHRM1) small molecule antagonists, cell-based qHTS assay (AID 1963588); note: nearly all actives have a fitted effect of over 40% in size
Sequence of Muscarinic acetylcholine receptor M1 (Homo sapiens) (P11229 whole entry, looked up): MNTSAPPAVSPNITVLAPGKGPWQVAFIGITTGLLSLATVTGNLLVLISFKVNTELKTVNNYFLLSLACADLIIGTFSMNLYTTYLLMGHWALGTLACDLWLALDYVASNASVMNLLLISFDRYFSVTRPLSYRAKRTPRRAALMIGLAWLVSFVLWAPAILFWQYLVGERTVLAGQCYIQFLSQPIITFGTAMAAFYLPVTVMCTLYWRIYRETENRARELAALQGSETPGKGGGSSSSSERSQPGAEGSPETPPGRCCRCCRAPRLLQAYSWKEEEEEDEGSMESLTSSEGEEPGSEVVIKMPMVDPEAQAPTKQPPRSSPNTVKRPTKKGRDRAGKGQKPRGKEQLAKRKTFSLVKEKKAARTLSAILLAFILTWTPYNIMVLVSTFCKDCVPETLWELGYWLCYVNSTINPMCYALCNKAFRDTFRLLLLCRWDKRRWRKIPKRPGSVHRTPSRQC
Outline: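 CHRM1-CHO calcium-flux assay, antagonist mode. Cells were seeded 18 h, dye-loaded 1 h at 37 C and given compound for 5 min at RT, then acetylcholine was added at 50nM. FDSS fluorescence was read 3 min; 15 concentrations, three runs.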

[10] = biological target: Muscarinic acetylcholine receptor M1 (Homo sapiens) (UniProt P11229); test: Cholinergic receptor muscarinic 1 (CHRM1) small molecule agonists, cell-based qHTS assay (AID 1963589); note: nearly all actives have a fitted effect of over 35% in size
Outline: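 Stable CHRM1-CHO cells (human receptor) were incubated 18 h, dye-loaded for 1 h at 37 C and exposed to test compounds for agonist activity, with calcium-dependent fluorescence followed kinetically.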

[11] = cAMP Responsive Elements (CRE) small molecule agonists, cell-based qHTS assay (AID 1963590); note: potency is the fitted concentration of half-maximal effect
Outline: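 FRET-based beta-lactamase readout (LiveBLAzer B/G, 2 h RT) quantified CRE activation in HEK 293T CRE-bla cells after 3 h treatment with DMSO-dissolved compounds.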

[12] = cAMP Responsive Elements (CRE) small molecule antagonists, cell-based qHTS assay (AID 1963591; active = well fitted inhibition curve with a large enough effect in the signal ratio in the repeat runs, not every such curve was filed as active; the % refers to the signal ratio; note: potency is the fitted concentration of half-maximal effect)
Outline: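 qHTS in CRE-bla HEK 293T cells: compound in DMSO, then 0.25 uM NKH477 (final), 3 h at 37 °C/5% CO2; beta-lactamase FRET read-out after 2 h substrate incubation.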

[13] = biological target: Beta-2 adrenergic receptor (Homo sapiens) (UniProt P07550); test: Adrenergic beta2 receptor (ADRB2) small molecule antagonists, cell-based qHTS assay (AID 1963592); note: series mostly up to about 92 µM; nearly all actives have a fitted effect of over 50% in size
Sequence of Beta-2 adrenergic receptor (Homo sapiens) (P07550 whole entry, looked up): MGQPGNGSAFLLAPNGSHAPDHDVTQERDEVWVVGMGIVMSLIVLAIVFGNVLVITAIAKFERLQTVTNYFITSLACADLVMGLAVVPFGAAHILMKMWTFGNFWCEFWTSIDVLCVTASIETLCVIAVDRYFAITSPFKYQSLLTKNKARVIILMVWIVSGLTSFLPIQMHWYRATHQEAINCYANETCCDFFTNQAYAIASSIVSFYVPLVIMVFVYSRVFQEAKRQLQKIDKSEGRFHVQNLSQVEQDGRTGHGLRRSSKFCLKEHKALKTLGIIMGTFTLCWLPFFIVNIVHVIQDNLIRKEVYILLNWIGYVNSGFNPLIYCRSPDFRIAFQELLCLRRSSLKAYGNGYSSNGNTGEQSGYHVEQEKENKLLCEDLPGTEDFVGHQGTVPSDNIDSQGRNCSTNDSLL
Outline: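 Cells (CHO, stable ADRB2 overexpression) incubated 18-20hr at 37C; compounds added from DMSO; agonist mix (1nM isoproterenol, 100uM IBMX, 25uM Ro-20-1724) added; 0.5hr RT; d2-cAMP and anti-cAMP-cryptate added; 1hr RT; 665/615 nm read.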

[14] = biological target: Beta-2 adrenergic receptor (Homo sapiens) (UniProt P07550); test: Adrenergic beta2 receptor (ADRB2) small molecule agonists, cell-based qHTS assay (AID 1963593);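 note: CHO cells stably overexpressing human ADRB2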
Outline: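 CHO cells stably over-expressing ADRB2 were plated overnight at 37C, then dosed with compounds plus a stimulation mix containing 100uM IBMX and 25uM Ro-20-1724 for 0.5hr at room temperature. cAMP was measured by HTRF competition, 1hr.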

[15] = biological target: D(2) dopamine receptor (Homo sapiens) (UniProt P14416); test: Dopamine D2 receptor (DRD2) small molecule antagonists, cell-based qHTS assay (AID 1963595; active = well fitted inhibition curve with a large enough effect in the signal ratio in the repeat runs, with a control signal flat; the % refers to the signal ratio)
Sequence of D(2) dopamine receptor (Homo sapiens) (P14416 whole entry, looked up): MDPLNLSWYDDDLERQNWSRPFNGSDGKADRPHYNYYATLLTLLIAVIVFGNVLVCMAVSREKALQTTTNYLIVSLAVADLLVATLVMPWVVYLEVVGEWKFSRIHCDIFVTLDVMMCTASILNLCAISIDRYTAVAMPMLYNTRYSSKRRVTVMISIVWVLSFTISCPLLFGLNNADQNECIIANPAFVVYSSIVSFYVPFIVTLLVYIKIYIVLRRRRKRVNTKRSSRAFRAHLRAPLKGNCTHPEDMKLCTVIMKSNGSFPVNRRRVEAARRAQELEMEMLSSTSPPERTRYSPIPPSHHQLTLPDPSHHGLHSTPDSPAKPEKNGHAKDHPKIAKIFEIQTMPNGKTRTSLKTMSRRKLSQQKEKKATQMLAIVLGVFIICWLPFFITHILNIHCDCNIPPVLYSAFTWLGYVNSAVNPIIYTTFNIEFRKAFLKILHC
Outline: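 HTRF cAMP read-out at 665 and 620 nm emission (340 nm excitation). Antagonist mode: compounds were tested against 12 nM quinpirole in DRD2-HEK293 cells, with 200 nM NKH477 raising cAMP and 0.1 mM Ro20-1724 blocking its breakdown.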

[16] = p53 small molecule agonists, cell-based qHTS assay: qHTS cell viability counter screen (AID 1963581); note: nearly all actives have a fitted effect of over 45% in size
Outline: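 Compounds are pinned onto HCT-116 p53RE-bla cells and left 16 h at 37 C. Following the reporter FRET read, ATP is quantified by CellTiter-Glo luminescence after 30 min at room temperature.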

[17] = biological target: 5-hydroxytryptamine receptor 2A (Homo sapiens) (UniProt P28223); test: 5-hydroxytryptamine receptor 2A (HTR2A) small molecule agonists, cell-based qHTS assay (AID 1963587); note: nearly all actives have a fitted effect of over 30% in size; note: potency is the fitted concentration of half-maximal effect
Sequence of 5-hydroxytryptamine receptor 2A (Homo sapiens) (P28223 whole entry, looked up): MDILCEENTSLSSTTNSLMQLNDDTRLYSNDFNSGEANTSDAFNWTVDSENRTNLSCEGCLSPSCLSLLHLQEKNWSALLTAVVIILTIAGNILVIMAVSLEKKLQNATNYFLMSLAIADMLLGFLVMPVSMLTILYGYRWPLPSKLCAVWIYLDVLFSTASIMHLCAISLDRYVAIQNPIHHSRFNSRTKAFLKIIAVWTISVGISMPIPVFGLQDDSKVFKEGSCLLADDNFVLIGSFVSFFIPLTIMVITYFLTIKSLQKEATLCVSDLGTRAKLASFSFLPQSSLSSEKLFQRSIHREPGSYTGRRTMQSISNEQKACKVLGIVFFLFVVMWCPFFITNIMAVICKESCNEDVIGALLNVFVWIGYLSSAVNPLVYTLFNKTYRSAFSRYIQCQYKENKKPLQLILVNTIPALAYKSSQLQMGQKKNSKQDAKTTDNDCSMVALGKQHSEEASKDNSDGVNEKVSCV
Outline: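 CHO cells stably expressing human HTR2A, plated 18 h, loaded with calcium dye 1 h at 37 C. Agonist mode: compounds added and intracellular calcium fluorescence recorded kinetically for 2 min at 1 sec intervals.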

[18] = biological target: D(2) dopamine receptor (Homo sapiens) (UniProt P14416); test: Dopamine D2 receptor (DRD2) small molecule agonists, cell-based qHTS assay (AID 1963594); note: nearly all actives have a fitted effect of over 35% in size
Outline: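 HEK293 cells stably expressing human DRD2, pre-treated with PDE inhibitor Ro20-1724 (0.1 mM final) and compound 10 min at room temperature, then stimulated with NKH477 (200nM […]) for 30 min. cAMP read by HTRF (665/620 nm).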

[19] = p53 small molecule agonists, cell-based qHTS assay with human liver microsomes: qHTS cell viability counter screen (AID 1963579); note: nearly all actives have a fitted effect of over 45% in size; note: potency is the fitted concentration of half-maximal effect
Outline: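 Luminescent CellTiter-Glo read-out, 30 min at room temperature, gauged cytotoxicity in p53RE-bla cells exposed 16 h at 37 C to DMSO-dissolved compounds with metabolic activation by human liver microsomes and NADPH, each 0.5 mg/mL final.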

[20] = biological target: 5-hydroxytryptamine receptor 2A (Homo sapiens) (UniProt P28223); test: 5-hydroxytryptamine receptor 2A (HTR2A) small molecule antagonists, cell-based qHTS assay (AID 1963586); note: nearly all actives have a fitted effect of over 45% in size
Outline: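 Antagonist-mode intracellular calcium assay: DOI (4 nM) added after 5 min compound pre-incubation at room temperature to dye-loaded HTR2A-CHO cells. Fluorescence followed for 3 min, sampled every second.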

Measured: Potency

CCc1cc2cc(OC)c(OC)cc2c(Cc2ccccc2)n1
active: [11] 11.9 µM
not listed: [16] | [17] | [18] | [19] | [20]
inactive: all other assays above

CC1(C)O[C@@H]2C[C@H]3[C@@H]4CCC5=CC(=O)C=C[C@]5(C)[C@H]4[C@@H](O)C[C@]3(C)[C@]2(C(=O)CO)O1
not listed: [10] | [11] | [12] | [15] | [19] | [20]
inactive: all other assays above

O=C1c2ccccc2C(=O)N1SC1CCCCC1
active: [1] 21.7 µM and 24.3 µM
not listed: [7] | [11] | [17]
inactive: all other assays above

CCCCCCCOC(=O)c1ccc(O)cc1
active: [19] 36.4 µM | [17] 38.9 µM | [12] 38.6 µM and 45.2 µM
not listed: [7] | [8] | [11] | [16]
inactive: all other assays above

COc1cc(Nc2c(C#N)cnc3cc(OCCCN4CCN(C)CC4)c(OC)cc23)c(Cl)cc1Cl
not listed: [8] | [11] | [16] | [19] | [20]
inactive: all other assays above

CCCCCOc1ccccc1/C(=C\SC)n1ccnc1
active: [1] 5.96 µM
not listed: [11] | [12] | [16] | [19]
inactive: all other assays above

CCCC(=O)O[C@]1(C(=O)CCl)[C@@H](C)C[C@H]2[C@@H]3CCC4=CC(=O)C=C[C@]4(C)[C@@]3(F)C(=O)C[C@@]21C
not listed: [11] | [12] | [16] | [18] | [19]
inactive: all other assays above
